Screens (PubChem)
A1 inhib: A1 inhibition; MEF A1-2A-BIM cells, caspase-Glo luminescence, 3 h; percent of clofoctol signal, DMSO as zero; caspase activation, % (test concentration not listed); 21,000 compounds, 0.51% hits;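 active = most replicate scores above 10, or exactly half above 10 with mean activity above 10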;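 also: effector caspase 3 and 7 activity cleaving a DEVD luciferin substrate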
Active calls of the source: *. Shown is part of a subset that was picked to be rich in hits.

SMILES	A1 inhib
COC(=O)C1CCN(C(=O)C(C)Oc2ccccc2)CC1 (centres undefined)	0
COc1cccc2c1C(=O)c1c(O)c3c(c(O)c1C2=O)C[C@@](O)(C(=O)CO)C[C@@H]3O[C@H]1C[C@H](N)[C@H](O)[C@H](C)O1	16*
COc1ccc(-n2nnc3c(SCC(=O)Nc4cccc(C(F)(F)F)c4)ncnc32)cc1	-5
COc1cc2ncnc(Nc3cccc(Br)c3)c2cc1OC	3
CCOC(=O)c1cccc(NC(=O)Cn2ncc3c(C)n(Cc4ccc(F)cc4)c(C)c3c2=O)c1	0
C=CCN1C(=O)C2(c3ccccc31)C(C(=O)c1ccccc1)C(=O)C(=O)N2CCOC (centres undefined)	-1
COc1cccc2c1C(c1ccc3c(c1O)C(=O)CC(C)C3O)OC2=O (centres undefined)	1
CN(C)C(=S)Nc1ccc(S(=O)(=O)N2CCCCC2)cc1	2
CCN1CCCC1CNC(=O)c1[nH]c2cc(OC)ccc2c1Sc1ccc(Cl)cc1 (centres undefined)	1
COc1cc(/C=C2/SC(=Nc3cc(C)cc(C)c3)NC2=O)cc(Br)c1OC	4
NS(=O)(=O)c1ccc(CCNC(=O)c2cccn3c(=O)c4cc5ccccc5cc4nc23)cc1	13*
COc1ccc2ncc(S(=O)(=O)c3ccccc3)c(N3CCC(C(N)=O)CC3)c2c1	0
O=S(=O)(c1ccc(-c2csc(Nc3ccc(Br)cc3)n2)cc1)N1CCCCC1	15*
COc1ccc(CN(CCC(c2ccccc2)c2ccco2)C(C)=O)cc1 (centres undefined)	0
COc1ccc(CN2CC(C(=O)NCCCN3CCC(C)CC3)CC2=O)cc1 (centres undefined)	1
C=CCN=C(SC)N1CCN(C(=NCC=C)SC)CC1	0
Cc1nn(-c2ccccc2)nc1C(=O)Oc1c(Cl)cccc1Cl	1
CC1=C(c2ccc(C)cc2)S(=O)(=O)NC1=NC(C)C12CC3CC(CC(C3)C1)C2 (centres undefined)	0
COc1cc2ccccc2cc1C(=O)Nc1ccc2c(c1)OCCO2	-2
O=C(Cn1ncc2c3ccccc3n(Cc3ccccc3)c2c1=O)NC1CC1	-1
COc1cccc2c1C(=O)c1ccc3c(c1C2=O)C(=O)CC(C)(O)C3 (centres undefined)	-1
COc1ccc(OC)c(CCN=C2NS(=O)(=O)C(c3ccc(C)cc3)=C2C)c1	1
O=C(Nc1ccc(Cl)cc1)c1ccn[nH]1	-6
CNC[C@@H]1Oc2ccc(NC(=O)Nc3c(C)noc3C)cc2C(=O)N([C@@H](C)CO)C[C@@H]1C	0
Cc1[nH]c2ccccc2c1C(c1c(C)[nH]c2ccccc12)C(C)C	0
SMILES	A1 inhib
CCn1c(C(=O)N2CCC(C(=O)O)CC2)cc2sccc21	1
CC(C)(C)c1ccc(O)c(C(=O)Oc2ccccc2)c1	-2
C/C(=N\O)c1cc(-c2ccccc2)c(C(F)(F)F)s1	1
O=C(NCCc1ccsc1)c1cc2c(s1)-c1ccccc1OC2	0
O=C(COC(=O)c1ccc(Br)cc1)c1ccc(Br)cc1	-1
CNC(=O)c1ccc2c(c1)NC(=O)c1ccccc1S2	1
CCOc1ccc(-c2c(C#N)c(N)nc(SCC(=O)c3ccc(Cl)cc3)c2C#N)cc1	16*
COc1cccc(NC(=O)Cn2ncc3c4ccccc4n(Cc4ccccc4)c3c2=O)c1	17*
CC1CC(C)CN(S(=O)(=O)c2ccc(F)c(C(=O)Nc3cccc(F)c3)c2)C1 (centres undefined)	0
CCCNC(=O)c1[nH]c2ccccc2c1Sc1ccc(Cl)cc1	1
O=C(CNC(=O)C1CCCCC1)Nc1nc(CC23CC4CC(CC(C4)C2)C3)cs1	0
O=C(CCN1C(=O)COc2ccccc21)NC1CCCCCC1	0
O=c1c2ccccc2nc2c3ccccc3c(N3CCOCC3)nn12	-1
CCC1CN2CCc3cc(OC)c(OC)cc3[C@@H]2C[C@@H]1C[C@H]1NCCc2cc(OC)c(OC)cc21 (some centres undefined)	17*
COc1cc2ncnc(Nc3cccc(O)c3)c2cc1OC	12*
O=C(/C=N/O)Nc1cc(C(F)(F)F)cc(C(F)(F)F)c1	-2
CN1CCN(NC(=O)c2ccc(-c3ccccc3)cc2)CC1	1
COC(=O)CN(Cc1ccccc1)S(=O)(=O)c1ccc(C)cc1	0
Cc1cc(C)c(C#N)c(Sc2ncnc3c2nnn3Cc2ccccc2)n1	9.8*
C[C@H]1CC[C@@H]2[C@@H](C(=O)c3c(O)c([C@]4(O)CC[C@@H](O)[C@H]5O[C@H]54)cn(O)c3=O)[C@@H](C)C=C[C@H]2C1	46*
